Values without a mark were called inactive. Active and inactive are the calls of the source.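 Rule for the calls: active = thallium flux through the channel raised or lowered by more than 3 SD from vehicle-only wells, actives on both sides; inactive = the rest.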

Common to all, as to assay: BK channel mutant inhibitors and activators – cell-based, U2OS BacMam, thallium flux, beta subunits, selectivity assay, profiling panel (AID 1259406);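 note: initial slope of Thallos dye fluorescence rise after thallium is added; log ratio against the mean of 0.3% DMSO vehicle wells on the same plate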
The test system of assay [1] is F380Y. The note with it: U2OS BacMam BK variants, at 30 µM.
Assay [2] relates to F380Y/beta1. The note with it: U2OS BacMam BK variants, at 30 µM.
Assay [3] deals with F380Y/beta2Delta. The note with it: U2OS BacMam BK variants, at 30 µM.
For assay [4], the system named is F380Y/beta4. The note with it: U2OS BacMam BK variants, at 30 µM.
Assay [5] addresses Calcium-activated potassium channel subunit alpha-1 (Homo sapiens) + Leucine-rich repeat-containing protein 26 (Homo sapiens) (UniProt Q12791+Q2I0M4). The settings on record: U2OS BacMam BK variants, F380Y/Slo1WT/gamma1, at 30 µM.
Assay [6] deals with R275C. The settings on record: U2OS BacMam BK variants, at 30 µM.
Assay [7] has as its system R275C/beta1. The settings on record: U2OS BacMam BK variants, at 30 µM.
For assay [8], the system named is R275C/beta2Delta. The settings on record: U2OS BacMam BK variants, at 30 µM.
Assay [9] relates to R275C/beta4. The settings on record: U2OS BacMam BK variants, at 30 µM.
The test system of assay [10] is R275C/Slo1WT/beta2. The settings on record: U2OS BacMam BK variants, at 30 µM.

Calcium-activated potassium channel subunit alpha-1 (Homo sapiens) + Leucine-rich repeat-containing protein 26 (Homo sapiens), sequence (Q2I0M4 whole entry, looked up, one chain of several): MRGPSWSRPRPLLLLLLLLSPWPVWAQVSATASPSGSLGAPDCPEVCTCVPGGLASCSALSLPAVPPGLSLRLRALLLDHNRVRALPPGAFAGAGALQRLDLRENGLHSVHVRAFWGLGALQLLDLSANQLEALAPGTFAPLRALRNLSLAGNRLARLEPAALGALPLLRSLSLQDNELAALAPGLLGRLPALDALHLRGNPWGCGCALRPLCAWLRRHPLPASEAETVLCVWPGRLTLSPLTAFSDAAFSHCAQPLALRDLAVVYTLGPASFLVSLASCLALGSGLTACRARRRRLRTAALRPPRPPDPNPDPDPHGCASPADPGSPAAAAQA

Turning to `COc1cc(NC(=S)Nc2cccc(C)n2)c(OC)cc1Cl`, the log fold change Tl+ flux is 0.00134 in [1]; -0.00183 in assay [2]; 0.043 in assay [3]; 0.0519 in assay [4]; -0.00641 in assay [5]; 0.00398 in assay [6]. For the same molecule, the log fold change Tl+ flux is -0.033 in [7], 0.0321 in [8], -0.0698 in [9] and -0.00284 in assay [10].
Take `O=C(c1ccc(-c2cccs2)s1)c1ccc(F)cc1F`: the log fold change Tl+ flux in [1] was -0.00876; in assay [2], 0.022; in assay [3], 0.0129; in assay [4], 0.0546; in assay [5], 0.0119; in [6], -0.00813. In addition, the log fold change Tl+ flux in assay [7] was 0.00849; in assay [8], 0.0495; in assay [9] it was -0.00599; in [10], 0.0293.
As for `COC(=O)c1c(S(=O)(=O)N2CCOCC2)c(C)n(C)c1C`, the log fold change Tl+ flux was 0.000226 in assay [1]; 0.0187 in assay [2]; -0.00469 in assay [3]; 0.00738 in [4]; 0.0534 in assay [5]; -0.00135 in [6]. Besides, the log fold change Tl+ flux in assay [7] was 0.0384; in assay [8], 0.108 (active); in [9] it was 0.0019; in assay [10], -0.000777.
Consider `CN(NC(=O)c1ccc(Cl)s1)c1cnn(-c2cc(Cl)cc(Cl)c2)c(=O)c1Cl`, for which the log fold change Tl+ flux in assay [1] was 0.0366; in assay [2], -0.0161; in [3], 0.019; in assay [4], 0.00909; in assay [5] it was -0.0561; in assay [6] it was -0.0148. Also, the log fold change Tl+ flux is 0.00182 in assay [7], 0.046 in assay [8], -0.0313 in assay [9] and -0.00119 in assay [10].
For `CN(C)c1ccc(C=NNC(N)=S)c(Cl)c1`, the log fold change Tl+ flux was 0.178 (active) in assay [1]; 0.329 (active) in assay [2]; 0.177 (active) in assay [3]; 0.174 (active) in [4]; -0.221 (active) in assay [5]; -0.509 (active) in assay [6]. In addition, the log fold change Tl+ flux in assay [7] is -0.285 (active); in [8], -0.0612; in [9], -0.244 (active); in [10], -0.154 (active).
As for `Cc1c(C(=O)Nc2ccc(N3CCOCC3)c(Cl)c2)cnn1-c1ccc(F)cc1`, the log fold change Tl+ flux in [1] was -0.0177; in assay [2] it was -0.00879; in [3], -0.0427; in [4] it was 0.0219; in assay [5], -0.0278; in assay [6], -0.00699. The log fold change Tl+ flux in [7] is 0.0051; in assay [8], -0.0229; in assay [9], 0.0362; in assay [10], 0.000473.
Turning to `COCCCNC(=O)C(C#N)=CN(C)C`, the log fold change Tl+ flux in assay [1] was -0.062; in assay [2] it was -0.0601; in assay [3] it was -0.103 (active); in assay [4] it was 0.0041; in assay [5] it was -0.0197; in [6], -0.0308. In addition, the log fold change Tl+ flux in assay [7] was -0.0584; in assay [8] it was -0.0395; in assay [9], -0.0325; in [10], 0.0541.
`CC(=O)Oc1ccc(OC(C)=O)c2cc3c(OC(C)=O)ccc(OC(C)=O)c3cc12`: the log fold change Tl+ flux in assay [1] is -0.0214; in [2] it was -0.0286; in assay [3] it was -0.0254; in [4] it was 0.0175; in assay [5] it was 0.0282; in assay [6], -0.0106. Also, the log fold change Tl+ flux in [7] is -0.0199; in [8], -0.0114; in assay [9], -0.0622; in assay [10], 0.0234.
Take `O=C(O)CC1(CC(=O)Nc2cccc3nsnc23)CCCCC1`: the log fold change Tl+ flux in assay [1] is 0.0408; in assay [2], 0.0186; in [3], 0.0387; in [4] it was 0.0555; in [5], 0.00374; in [6], 0.055. Further, the log fold change Tl+ flux in [7] is 0.00874; in assay [8], 0.00584; in assay [9], 0.0536; in [10], 0.0319.
On to `COCCCNC1=C(C#N)C(=O)NC(c2cccs2)S1` (stereo not given), for which the log fold change Tl+ flux in assay [1] was 0.041; in assay [2], 0.00355; in assay [3], 0.0315; in assay [4] it was -0.00136; in assay [5], 0.0147; in [6], -0.0102. For the same molecule, the log fold change Tl+ flux in assay [7] is 0.0346; in [8], 0.0144; in [9], -0.0186; in assay [10] it was -0.0245.
Regarding `CCOC(=O)c1cc(CC)sc1NC(=O)C(Cl)(Cl)Cl`, the log fold change Tl+ flux in assay [1] was -0.00144; in [2], 0.0314; in [3], -0.028; in [4], 0.0374; in [5] it was 0.0144; in [6] it was -0.0151. Further, the log fold change Tl+ flux in assay [7] is -0.066; in assay [8], 0.0214; in [9], -0.00727; in [10], -0.00449.
Regarding `Cc1ccc(I)cc1[N+](=O)[O-]`, the log fold change Tl+ flux in assay [1] is 0.00211; in [2] it was -0.0212; in assay [3] it was 0.0224; in [4], -0.0253; in [5] it was 0.0293; in assay [6], 0.0178. In addition, the log fold change Tl+ flux in assay [7] is 0.00943; in assay [8], -0.016; in assay [9], 0.00957; in [10], -0.00671.
With `O=C(Nc1csc(Cc2c(Cl)cccc2Cl)n1)NN1CCOCC1`, the log fold change Tl+ flux in assay [1] was 0.0786; in [2] it was 0.0031; in [3] it was 0.0515; in assay [4] it was 0.11 (active); in assay [5] it was -0.0174; in assay [6], -0.0115. Further, the log fold change Tl+ flux was 0.0073 in assay [7], 0.0159 in assay [8], 0.00549 in [9] and -0.0281 in assay [10].

The values are drawn from PubChem BioAssay.
